# Screens: PubChem BioAssay, National Center for Advancing Translational Sciences (NCATS)
# This is one part of a sample in which hits are shown more often than they occur.
# Cycloheximide cs = counter-screen hit for Shiga toxin inhibitors, cycloheximide; cell reporter, cycloheximide protein synthesis inhibition counterscreen; max response, %; 300,000 tested, 12% active; in the data active = max response mostly above about 13%, no sharp cut-off; inactive = mostly below about 14%; also: read at 38.3 µM for the half of the compounds with a filed dose; 0% is about no effect
# NS1 inh = influenza NS1 inhibition | Potency, µM (doses to about 46.1 µM), inactives show top-dose activity, positive = more growth | 270,000 tested, 0.4% active | AID 2326; calls by dose curve; also: potency is read from the fitted curve at half-maximal effect; actives are rising curves; nearly all actives have a fitted effect of over 50% in size
#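 Recovery from NS1-induced slow growth read by OD600 in budding yeast switched to galactose assay medium (pH 6.0, -URA) at 1:100 dilution. Compound 23 nl per well; the matching strain lacking NS1 serves as control.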
# AmpC inh no detg = blocks E. coli AmpC beta-lactamase in detergent-free assay. P00811. AmpC nitrocefin hydrolysis, absorbance 480 nm, 0.0001% Triton. 330,000 tested, 0.52% active. Potency, µM (highest dose often 57.1 µM), for inactives: at the top dose activity change, negative = inhibition, most hits filed as inhibitors;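 also: potency is read from the fitted curve at half-maximal effect; plate controls were no compound for no effect and no enzyme for full effect; nearly all actives have a fitted effect of over 20% in size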
# Target sequence (P00811 whole entry, looked up): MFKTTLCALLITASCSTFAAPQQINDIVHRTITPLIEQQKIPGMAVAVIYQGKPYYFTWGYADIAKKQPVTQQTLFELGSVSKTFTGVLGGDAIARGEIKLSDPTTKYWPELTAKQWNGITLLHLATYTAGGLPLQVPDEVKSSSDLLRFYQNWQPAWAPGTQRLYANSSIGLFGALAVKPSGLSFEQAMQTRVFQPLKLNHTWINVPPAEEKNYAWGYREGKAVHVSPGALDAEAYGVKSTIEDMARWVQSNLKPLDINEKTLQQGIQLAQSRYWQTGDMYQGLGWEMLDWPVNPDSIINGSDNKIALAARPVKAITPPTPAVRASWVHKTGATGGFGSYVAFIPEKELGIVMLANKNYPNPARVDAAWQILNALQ
#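 20 mM phosphate pH 7.0 + 0.01% (detergent screen) or 0.0001% Triton X-100; 5.3 nM AmpC reagent; cpd preinc 15 min RT; nitrocefin (800 uM stock) to start; A480 q20 s × 4 min; Activity was normalised to no-enzyme and no-compound control wells.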
# AmpC detergent = inhibitors of E. coli AmpC beta-lactamase with detergent | AmpC hydrolysis of nitrocefin, absorbance 480 nm, 0.01% Triton | Potency, µM (top dose mostly 114 µM), for the others: top-dose activity change, negative = inhibition, most hits filed as inhibitors | 370,000 tested, 0.041% active | AID 485294;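 also: potency is read from the fitted curve at half-maximal effect; 0% = no-compound wells and -100% = no-enzyme wells; nearly all actives have a fitted effect of over 25% in size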
#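 20 mM phosphate pH 7.0 + 0.01% (detergent screen) or 0.0001% Triton X-100; 5.3 nM AmpC reagent; cpd preinc 15 min RT; nitrocefin (800 uM stock) to start; A480 q20 s × 4 min; Activity was normalised to no-enzyme and no-compound control wells.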
# Shiga toxin inh = inhibitors of Shiga toxin in Vero cells. Vero cells, Shiga toxin protein synthesis inhibition reporter. 290,000 tested, 9.2% active. inhibition, % at 38.7 µM. AID 2315; in the data active = inhibition mostly above about 28%, no sharp cut-off; inactive = mostly below about 43%; also: 0% is about no effect
# Numbers without * were called inactive; u = inconclusive; x = no result given. Unless noted, calls follow the shape of the dose curve; as a rule, active = well fitted curve in the direction sought with a large enough effect; inconclusive = small, poorly fitted or top-dose-only effect, or another doubt; inactive = no such curve, though single readings can be large; an effect the other way counts as inactive or inconclusive.
SMILES,Cycloheximide cs,NS1 inh,AmpC inh no detg,AmpC detergent,Shiga toxin inh
O=c1c(Cl)cc(Cl)nn1-c1ccccc1,-2,-14%,-17%,-5%,-9
Cc1onc(-c2ccccc2)c1-c1ccnc(N)n1,-1,-7%,-21%,6%,-5
C/C=C(/C)C(=O)O[C@H]1CC(C)=CC(=O)[C@@]2(C)CC[C@@](O)(C(C)C)[C@H]12,-5,x,x,x,-6
Cc1cccc(-n2c(-c3ccco3)nc3c(cnn3-c3ccc(F)cc3)c2=O)c1,x,x,x,1%,x
Cc1ccc(C(=O)Nc2cccc(C(=O)N3CCN(C)CC3)c2)cc1,30*,-11%,-32%,-5%,71*
CCOc1ccccc1CN1C(=O)c2ccccc2C1C(=O)NC(C)CC (stereo not drawn),-2,-1%,-13%,4%,-14
Oc1ccc2c(ccc3[nH]cnc32)c1,28*,8%,-2%,1%,51*
Cc1cccc(C(=O)OCc2cncs2)c1,33*,1%,-11%,2%,53
CC1=C(CC(=O)c2ccc(Cl)cc2)C(=O)c2ccccc2C1=O,27*,29%,-48%,-5%,61*
CC(C)(C)c1ccc(-c2cc(N)n[nH]2)cc1,13,u,29%,-11%,25
Cc1cccc(NC(=O)Cn2c(=O)n(CCCCCC(=O)NCc3ccccc3)c(=O)c3sccc32)c1,x,x,x,9%,x
O=C(CSc1ncn[nH]1)c1cc2ccccc2o1,20*,14%,-42%,0%,43
CCc1ccc(-c2nn(CC(=O)NCc3ccccc3)c3c2cnc2ccc(F)cc23)cc1,x,x,x,27%,x
COc1ccc(S(=O)(=O)N(Cc2nc(-c3ccc(Cl)cc3)no2)C2CCCCC2)cc1,x,x,x,-8%,x
O=C(Nc1ccc2oc(-c3cccc4c(Br)cccc34)nc2c1)c1ccc(Br)cc1,x,x,x,-9%,x
COc1ccccc1C(=O)Nc1ccc(N2CCN(S(C)(=O)=O)CC2)cc1,11,-4%,27%,2%,37*
CC(C)(C)c1ccc(C(=O)N/N=C/c2cccc(Cl)c2)cc1,20,-61%,-31%,2%,27
C=CCOc1ccc(/C(O)=C2/C(=O)C(=O)N(CCCn3ccnc3)C2c2ccco2)cc1 (stereo not drawn),32*,1%,-4%,-1%,65*
Clc1ccc(-n2cnnn2)cc1,-4,12%,-11%,3%,-15
Cc1cccc(NC(=O)CSc2ncnc3sc(C)c(C)c23)n1,-2,-14%,-21%,-11%,-7
COc1cc(OC)cc(C(=O)NCC(=O)OCC(=O)c2cc(C)n(Cc3ccco3)c2C)c1,-1,4%,-20%,-8%,24
CCN(CC)CCN1C(=O)C(O)=C(C(=O)c2cccs2)C1c1ccc(C)o1 (stereo not drawn),22*,-3%,-11%,3%,27*
Cn1c(=O)c2c(nc(C(=N)SCC(=O)O)n2C)n(C)c1=O,x,7.9µM*,x,x,x
CCOc1ccc(-c2cc(NC(=O)c3c(F)cccc3F)c(C(=O)O)s2)cc1,11,-4%,-34%,-4%,40*
Cc1nc(CCNS(=O)(=O)c2cccnc2)cs1,9,0%,-11%,3%,44
SMILES,Cycloheximide cs,NS1 inh,AmpC inh no detg,AmpC detergent,Shiga toxin inh
Cc1ccccc1OCC(=O)N1CCc2ccccc2C1,15,-5%,-15%,4%,19
COc1cc(OC)c(NC(=O)Cn2cnc3c(nc4n3CCCCC4)c2=O)cc1Cl,x,x,x,17%,x
CN(CC(=O)Nc1ccc(Cl)c(C(F)(F)F)c1)C(=O)c1ccc(N2CCOCC2)c([N+](=O)[O-])c1,x,x,u,-20%,x
CSc1nc2sc3c(c2c(=O)n1-c1ccc(F)c(Cl)c1)CCN(C(C)=O)C3,x,x,x,10%,x
CC(OC(=O)c1cccc(N(C)C)c1)C(=O)N1CCc2ccccc2C1 (stereo not drawn),x,x,-4%,x,x
O=S(=O)(NCCc1nnc2ccc(SCc3cccc(Cl)c3)nn12)c1ccccc1,x,x,x,3%,x
O=[N+]([O-])c1ccc(COc2ccc(CNc3ccccc3)cc2)cc1,36*,-20%,-17%,-3%,34
COc1ccc2nc(NC3=NCCN3)sc2c1,55*,-62%,-21%,-18%,28*
CCOC(=O)c1ccccc1NC(=O)CSc1nccn1Cc1ccco1,x,x,x,0%,x
CN(C(=O)COc1ccc(Cl)cc1Br)C1CCCCC1,45*,-28%,34%,-12%,72*
O=C1CCOc2cc(OCc3ccccc3)ccc21,33*,-4%,2%,-4%,50*
O=[N+]([O-])c1ccc(-c2c[nH]c(=S)[nH]2)cc1,15,u,-53%,-1%,18
O=C(Cn1c(NCCCO)nc2ccccc21)c1ccc(F)cc1,1,23%,-13%,-12%,-1
CCOc1ccc2nc3cc(N=Nc4ccc(N)nc4N)ccc3c(N)c2c1,x,-61%,x,x,x
CN(C(=O)c1cc2nc(-c3ccc4c(c3)OCO4)cc(C(F)(F)F)n2n1)c1ccc(OC(F)(F)F)cc1,x,x,x,2%,x
COC(=O)c1ccc(OCCOCCOc2cccc3ccc(C)nc23)cc1,-1,-5%,130%,u,12
Cc1nn(Cc2ccc(Cl)c(Cl)c2)c(C)c1NC(=O)c1cc(-c2ccco2)on1,3,-34%,0%,-1%,7
O=C(COC(=O)CNC(=O)c1cccc([N+](=O)[O-])c1)Nc1nc2ccccc2s1,15*,13%,-33%,5%,33
COc1ccc(N2CC(O)=C(c3nc4ccccc4s3)C2=N)cc1,20*,-30%,-16%,10%,68
O=C(O)c1ccccc1-c1nc2ccccc2[nH]1,1,x,-13%,u,39
CCCCc1nc2cc(C(=O)NCc3cc(C)n(C)n3)ccc2o1,25*,-10%,7%,-11%,78*
COC(=O)c1ccc(NC(=S)NN2CCCCC2c2cccnc2)cc1 (stereo not drawn),14*,-5%,2%,2%,33
COc1ccc(/C=N/N2C(=O)C3C4C=CC(CC4)C3C2=O)c(OC)c1 (stereo not drawn),45*,x,-3%,6%,55*
Cc1cc(NC(=O)CSCC(=O)Nc2nc3ccccc3s2)no1,x,x,-20%,-16%,x
Cc1cccc(-c2nc(NCCCN(C)C)c3ccccc3n2)c1,14*,4%,-12%,-3%,51
SMILES,Cycloheximide cs,NS1 inh,AmpC inh no detg,AmpC detergent,Shiga toxin inh
O=Cc1cccc(OC(=O)c2ccc(Cl)cc2Cl)c1,26*,-127%,-22%,u,51
Cc1ccc(CNC(=O)C2CCC(=O)N(CCc3cccc(F)c3)C2)s1 (stereo not drawn),1,3%,56%,-3%,11
COc1cc(CNCc2cccs2)ccc1OCc1ccccc1,26*,-1%,-2%,2%,7
Cc1cc(=O)cc(C)n1-c1ccccc1N,-3,0%,-16%,-10%,-4
CC(=O)c1cccc(OCc2cc(C(=O)NCc3nc(C)c(C)s3)no2)c1,40*,-12%,28%,1%,83*
COc1ccc(/C=C/C(=O)O/N=C(\N)c2ccccc2)cc1OC,36*,-13%,51%,-13%,28*
CN(C)c1ccc(N=Nc2ccc(S(N)(=O)=O)cc2)cc1,52*,u,-30%,u,89*
Cc1ccn2c(C(=O)CSc3ccccc3)c(C)nc2c1,-1,-5%,0%,7%,11
